Drawing on ChEMBL document CHEMBL2218924, “A broad activity screen in support of a chemogenomic map for kinase signalling research and drug discovery” (Biochem J, 2013), this text covers residual activity for 7 molecules.

Structures are written as SMILES.

Assay [1] deals with T1, Protein kinase C zeta type (Homo sapiens) (UniProt Q05513).
T1 sequence (whole entry): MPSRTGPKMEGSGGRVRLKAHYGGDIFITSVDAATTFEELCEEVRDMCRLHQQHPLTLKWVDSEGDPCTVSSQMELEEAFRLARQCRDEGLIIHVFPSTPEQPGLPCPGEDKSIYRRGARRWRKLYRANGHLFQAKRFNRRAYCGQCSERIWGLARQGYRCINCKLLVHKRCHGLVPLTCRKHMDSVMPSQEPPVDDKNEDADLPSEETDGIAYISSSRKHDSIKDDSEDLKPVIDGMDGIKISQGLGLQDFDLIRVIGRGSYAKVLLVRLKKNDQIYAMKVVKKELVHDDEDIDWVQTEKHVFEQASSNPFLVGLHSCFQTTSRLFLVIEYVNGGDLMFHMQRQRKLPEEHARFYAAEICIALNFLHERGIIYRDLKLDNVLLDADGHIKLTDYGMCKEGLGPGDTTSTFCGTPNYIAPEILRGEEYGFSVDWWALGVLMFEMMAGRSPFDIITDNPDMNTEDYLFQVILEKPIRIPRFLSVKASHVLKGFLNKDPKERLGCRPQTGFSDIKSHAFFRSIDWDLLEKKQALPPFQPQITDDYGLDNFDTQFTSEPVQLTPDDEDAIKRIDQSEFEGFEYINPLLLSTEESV
To be noted: at 1 µM.

Assay [2] addresses Tyrosine-protein kinase ABL1 (Homo sapiens) (UniProt P00519). To be noted: at 1 µM.
For assay [3] the target is unchanged. As to conditions: at 10 µM; call rule not given here.
Assay [4] addresses Tyrosine-protein kinase ABL2 (Homo sapiens) (UniProt P42684). As to conditions: at 1 µM.
Assay [5] has the same target. As to conditions: at 10 µM.
Assay [6] has as its target T2, Aurora kinase A (Homo sapiens) (UniProt O14965).
T2 sequence (whole entry): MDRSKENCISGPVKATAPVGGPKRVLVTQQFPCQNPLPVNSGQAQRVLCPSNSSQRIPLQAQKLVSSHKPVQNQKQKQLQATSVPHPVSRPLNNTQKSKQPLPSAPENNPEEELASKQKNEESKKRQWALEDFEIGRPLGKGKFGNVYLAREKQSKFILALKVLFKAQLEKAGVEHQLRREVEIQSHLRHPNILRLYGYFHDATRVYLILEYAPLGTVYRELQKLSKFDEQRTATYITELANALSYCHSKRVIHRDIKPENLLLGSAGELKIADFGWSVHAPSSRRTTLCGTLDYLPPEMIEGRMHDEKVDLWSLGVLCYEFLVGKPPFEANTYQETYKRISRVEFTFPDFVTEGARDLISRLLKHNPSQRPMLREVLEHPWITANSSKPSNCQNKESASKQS
As to conditions: at 1 µM.

Assay [7] addresses T2, Aurora kinase A (Homo sapiens). To be noted: at 10 µM.
Assay [8] has as its target Aurora kinase B (Homo sapiens) (UniProt Q96GD4). As to conditions: at 1 µM.
The target is the same in assay [9]. As to conditions: at 10 µM.
Assay [10] has as its target T3, Aurora kinase C (Homo sapiens) (UniProt Q9UQB9).
T3 sequence (whole entry): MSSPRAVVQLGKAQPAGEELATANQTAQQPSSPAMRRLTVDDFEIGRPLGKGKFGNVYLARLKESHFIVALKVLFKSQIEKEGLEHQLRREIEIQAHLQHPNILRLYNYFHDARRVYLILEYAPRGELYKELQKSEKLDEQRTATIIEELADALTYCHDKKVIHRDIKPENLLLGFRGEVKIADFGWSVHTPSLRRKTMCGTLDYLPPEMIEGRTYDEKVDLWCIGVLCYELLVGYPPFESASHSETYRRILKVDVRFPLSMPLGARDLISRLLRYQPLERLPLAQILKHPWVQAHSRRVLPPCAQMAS
As to conditions: at 1 µM.

Assay [11] has as its target T3, Aurora kinase C (Homo sapiens). To be noted: at 10 µM.
The target in assay [12] is Tyrosine-protein kinase receptor UFO (Homo sapiens) (UniProt P30530). To be noted: at 1 µM.
Assay [13] concerns the target Protein-tyrosine kinase 6 (Homo sapiens) (UniProt Q13882). As to conditions: at 1 µM.
Assay [14] shares this target. As to conditions: at 10 µM.
The target of assay [15] is Tyrosine-protein kinase BTK (Homo sapiens) (UniProt Q06187). As to conditions: at 1 µM.
The target is the same in assay [16]. As to conditions: at 10 µM.
Assay [17] has as its target Tyrosine-protein kinase Blk (Homo sapiens) (UniProt P51451). As to conditions: at 1 µM.
Assay [18] shares this target. To be noted: at 10 µM.
For assay [19], the target named is T4, Mitogen-activated protein kinase kinase kinase 5 (Homo sapiens) (UniProt Q99683).
T4 sequence (whole entry): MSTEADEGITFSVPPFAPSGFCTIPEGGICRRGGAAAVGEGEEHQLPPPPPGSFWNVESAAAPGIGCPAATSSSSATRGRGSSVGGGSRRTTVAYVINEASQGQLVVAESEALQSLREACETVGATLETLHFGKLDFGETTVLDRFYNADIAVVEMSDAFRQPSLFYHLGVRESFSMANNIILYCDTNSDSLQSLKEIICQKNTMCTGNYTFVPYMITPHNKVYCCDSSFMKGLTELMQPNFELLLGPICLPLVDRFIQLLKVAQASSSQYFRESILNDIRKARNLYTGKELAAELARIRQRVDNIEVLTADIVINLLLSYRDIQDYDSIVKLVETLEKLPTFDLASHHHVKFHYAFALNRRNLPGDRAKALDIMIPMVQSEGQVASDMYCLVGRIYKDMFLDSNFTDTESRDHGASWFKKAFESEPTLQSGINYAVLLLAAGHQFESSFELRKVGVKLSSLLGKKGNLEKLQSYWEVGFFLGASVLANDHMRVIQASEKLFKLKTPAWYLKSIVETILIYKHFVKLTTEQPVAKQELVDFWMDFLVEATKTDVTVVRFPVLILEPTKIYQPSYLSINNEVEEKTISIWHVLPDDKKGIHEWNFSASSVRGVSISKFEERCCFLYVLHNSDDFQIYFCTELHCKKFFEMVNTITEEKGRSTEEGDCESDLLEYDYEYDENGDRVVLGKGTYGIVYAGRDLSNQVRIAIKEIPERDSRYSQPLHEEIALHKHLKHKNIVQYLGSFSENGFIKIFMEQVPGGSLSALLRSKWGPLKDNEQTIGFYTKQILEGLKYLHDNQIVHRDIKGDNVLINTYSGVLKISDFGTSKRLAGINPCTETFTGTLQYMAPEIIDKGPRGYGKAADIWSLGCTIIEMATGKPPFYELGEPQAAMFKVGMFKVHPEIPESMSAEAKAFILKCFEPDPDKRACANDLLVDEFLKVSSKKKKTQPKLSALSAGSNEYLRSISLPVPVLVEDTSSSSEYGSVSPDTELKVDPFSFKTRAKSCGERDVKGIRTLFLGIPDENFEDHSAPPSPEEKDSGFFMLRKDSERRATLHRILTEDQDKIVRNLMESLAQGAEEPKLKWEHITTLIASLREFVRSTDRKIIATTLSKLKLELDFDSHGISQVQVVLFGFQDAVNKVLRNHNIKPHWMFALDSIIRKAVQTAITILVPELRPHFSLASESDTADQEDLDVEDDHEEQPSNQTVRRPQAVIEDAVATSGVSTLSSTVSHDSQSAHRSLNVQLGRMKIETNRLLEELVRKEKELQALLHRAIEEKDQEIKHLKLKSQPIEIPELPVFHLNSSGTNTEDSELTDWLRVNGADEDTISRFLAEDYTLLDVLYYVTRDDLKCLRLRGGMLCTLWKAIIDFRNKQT
To be noted: at 10 µM.

For assay [20], the target named is Tyrosine-protein kinase receptor UFO (Homo sapiens) (UniProt P30530). As to conditions: at 10 µM.

Aurora kinase B (Homo sapiens), sequence (Q96GD4 whole entry): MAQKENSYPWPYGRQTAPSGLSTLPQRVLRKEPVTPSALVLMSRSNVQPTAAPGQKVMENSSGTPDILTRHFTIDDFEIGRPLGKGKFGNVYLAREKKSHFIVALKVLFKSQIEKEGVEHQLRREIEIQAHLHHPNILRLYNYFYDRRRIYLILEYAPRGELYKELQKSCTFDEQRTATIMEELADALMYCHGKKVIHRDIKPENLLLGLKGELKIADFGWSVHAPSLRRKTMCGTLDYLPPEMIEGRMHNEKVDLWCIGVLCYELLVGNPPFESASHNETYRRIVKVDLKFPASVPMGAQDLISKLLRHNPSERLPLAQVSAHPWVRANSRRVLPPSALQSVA
Tyrosine-protein kinase Blk (Homo sapiens), sequence (P51451 2-505 limits assumed): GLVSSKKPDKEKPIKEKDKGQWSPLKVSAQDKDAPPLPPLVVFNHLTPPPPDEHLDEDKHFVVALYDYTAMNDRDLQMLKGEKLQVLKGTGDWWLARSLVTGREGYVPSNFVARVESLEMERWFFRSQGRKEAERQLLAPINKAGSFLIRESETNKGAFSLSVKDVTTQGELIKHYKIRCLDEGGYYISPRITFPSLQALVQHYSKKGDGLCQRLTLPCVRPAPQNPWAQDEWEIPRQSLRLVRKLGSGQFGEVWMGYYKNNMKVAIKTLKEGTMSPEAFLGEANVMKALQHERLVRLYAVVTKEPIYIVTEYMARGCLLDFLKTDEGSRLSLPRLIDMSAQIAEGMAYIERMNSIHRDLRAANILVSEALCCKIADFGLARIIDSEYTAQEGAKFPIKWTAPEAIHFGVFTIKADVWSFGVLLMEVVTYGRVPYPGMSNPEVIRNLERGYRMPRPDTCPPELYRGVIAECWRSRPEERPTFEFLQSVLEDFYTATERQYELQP
Tyrosine-protein kinase ABL2 (Homo sapiens), sequence (P42684 whole entry): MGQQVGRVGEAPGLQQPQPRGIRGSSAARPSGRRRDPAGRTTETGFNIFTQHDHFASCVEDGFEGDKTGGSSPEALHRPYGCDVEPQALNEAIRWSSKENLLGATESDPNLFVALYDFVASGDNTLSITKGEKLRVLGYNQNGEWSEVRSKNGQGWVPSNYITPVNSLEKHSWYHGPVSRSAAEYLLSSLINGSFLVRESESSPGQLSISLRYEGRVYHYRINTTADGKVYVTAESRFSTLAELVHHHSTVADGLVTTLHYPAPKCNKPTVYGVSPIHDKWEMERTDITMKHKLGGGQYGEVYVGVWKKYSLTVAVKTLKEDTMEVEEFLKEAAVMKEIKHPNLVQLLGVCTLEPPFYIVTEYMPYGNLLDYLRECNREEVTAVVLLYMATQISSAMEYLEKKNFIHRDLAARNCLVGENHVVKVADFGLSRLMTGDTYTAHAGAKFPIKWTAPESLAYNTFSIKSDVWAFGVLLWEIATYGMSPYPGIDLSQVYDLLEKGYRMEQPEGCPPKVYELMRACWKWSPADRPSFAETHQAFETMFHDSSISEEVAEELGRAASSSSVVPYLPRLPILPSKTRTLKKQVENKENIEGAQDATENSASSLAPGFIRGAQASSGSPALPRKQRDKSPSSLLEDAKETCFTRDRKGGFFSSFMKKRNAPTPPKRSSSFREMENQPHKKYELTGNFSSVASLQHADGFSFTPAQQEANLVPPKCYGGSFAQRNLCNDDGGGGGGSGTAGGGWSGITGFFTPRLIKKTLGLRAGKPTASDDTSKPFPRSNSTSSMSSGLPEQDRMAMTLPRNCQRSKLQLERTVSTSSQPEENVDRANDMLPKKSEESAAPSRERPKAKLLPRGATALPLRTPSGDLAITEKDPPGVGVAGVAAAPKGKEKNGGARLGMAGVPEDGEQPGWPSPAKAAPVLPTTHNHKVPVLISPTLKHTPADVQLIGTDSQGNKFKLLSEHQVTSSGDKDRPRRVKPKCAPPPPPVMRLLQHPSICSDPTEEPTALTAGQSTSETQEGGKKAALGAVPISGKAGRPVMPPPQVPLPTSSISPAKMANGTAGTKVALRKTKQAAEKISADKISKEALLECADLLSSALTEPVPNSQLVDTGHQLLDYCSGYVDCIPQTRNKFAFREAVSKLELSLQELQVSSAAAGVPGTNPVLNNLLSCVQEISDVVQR
Tyrosine-protein kinase ABL1 (Homo sapiens), sequence (P00519 whole entry): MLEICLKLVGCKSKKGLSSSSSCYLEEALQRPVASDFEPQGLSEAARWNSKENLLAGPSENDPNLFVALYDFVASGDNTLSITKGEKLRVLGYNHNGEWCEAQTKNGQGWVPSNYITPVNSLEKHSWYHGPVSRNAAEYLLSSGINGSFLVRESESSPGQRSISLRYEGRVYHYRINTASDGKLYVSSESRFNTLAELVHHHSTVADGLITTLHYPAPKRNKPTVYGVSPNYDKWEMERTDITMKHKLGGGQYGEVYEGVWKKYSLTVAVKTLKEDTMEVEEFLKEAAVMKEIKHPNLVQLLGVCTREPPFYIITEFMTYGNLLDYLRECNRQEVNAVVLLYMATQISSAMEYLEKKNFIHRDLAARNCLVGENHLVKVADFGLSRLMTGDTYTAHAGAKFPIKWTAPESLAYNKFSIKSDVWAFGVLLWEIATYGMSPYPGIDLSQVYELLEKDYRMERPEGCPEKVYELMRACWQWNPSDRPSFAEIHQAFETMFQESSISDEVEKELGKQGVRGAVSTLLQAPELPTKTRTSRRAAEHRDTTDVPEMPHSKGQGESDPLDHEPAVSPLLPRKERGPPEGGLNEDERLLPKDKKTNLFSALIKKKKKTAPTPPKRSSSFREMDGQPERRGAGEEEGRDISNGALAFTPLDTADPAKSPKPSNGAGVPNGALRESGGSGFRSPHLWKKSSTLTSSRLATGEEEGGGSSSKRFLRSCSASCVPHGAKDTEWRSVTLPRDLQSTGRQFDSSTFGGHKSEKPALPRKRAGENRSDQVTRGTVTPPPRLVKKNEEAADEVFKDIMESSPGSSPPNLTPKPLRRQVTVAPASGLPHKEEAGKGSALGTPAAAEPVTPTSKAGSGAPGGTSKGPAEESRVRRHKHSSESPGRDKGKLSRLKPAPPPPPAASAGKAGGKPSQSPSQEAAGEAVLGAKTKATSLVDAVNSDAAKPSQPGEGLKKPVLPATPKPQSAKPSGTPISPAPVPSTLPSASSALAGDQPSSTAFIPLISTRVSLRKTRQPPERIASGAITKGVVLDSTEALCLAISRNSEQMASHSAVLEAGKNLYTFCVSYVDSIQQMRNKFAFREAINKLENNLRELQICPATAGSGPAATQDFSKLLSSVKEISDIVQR
Tyrosine-protein kinase receptor UFO (Homo sapiens), sequence (P30530 whole entry): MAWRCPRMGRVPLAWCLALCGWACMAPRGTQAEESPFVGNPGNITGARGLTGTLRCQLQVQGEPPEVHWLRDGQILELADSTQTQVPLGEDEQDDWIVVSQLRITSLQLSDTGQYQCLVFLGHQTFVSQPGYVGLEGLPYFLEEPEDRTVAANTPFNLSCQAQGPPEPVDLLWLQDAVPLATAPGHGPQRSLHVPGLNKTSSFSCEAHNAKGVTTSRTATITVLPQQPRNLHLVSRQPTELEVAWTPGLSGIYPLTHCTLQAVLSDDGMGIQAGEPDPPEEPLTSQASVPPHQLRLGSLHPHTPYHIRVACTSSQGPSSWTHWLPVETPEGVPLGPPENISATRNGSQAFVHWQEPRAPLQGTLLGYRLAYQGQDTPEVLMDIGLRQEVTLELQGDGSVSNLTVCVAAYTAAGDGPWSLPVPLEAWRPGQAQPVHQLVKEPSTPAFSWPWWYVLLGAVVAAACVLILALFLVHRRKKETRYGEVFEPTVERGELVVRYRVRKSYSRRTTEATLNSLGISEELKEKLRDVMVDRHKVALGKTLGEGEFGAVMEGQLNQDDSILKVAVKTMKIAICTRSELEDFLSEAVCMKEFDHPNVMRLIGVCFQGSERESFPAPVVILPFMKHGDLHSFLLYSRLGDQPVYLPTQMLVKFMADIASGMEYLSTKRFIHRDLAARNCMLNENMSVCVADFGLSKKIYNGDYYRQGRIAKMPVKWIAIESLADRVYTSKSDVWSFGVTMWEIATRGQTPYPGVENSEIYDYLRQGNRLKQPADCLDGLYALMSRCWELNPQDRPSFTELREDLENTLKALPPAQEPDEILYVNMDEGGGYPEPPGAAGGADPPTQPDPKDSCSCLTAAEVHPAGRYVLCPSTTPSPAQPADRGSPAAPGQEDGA
Protein-tyrosine kinase 6 (Homo sapiens), sequence (Q13882 whole entry, looked up): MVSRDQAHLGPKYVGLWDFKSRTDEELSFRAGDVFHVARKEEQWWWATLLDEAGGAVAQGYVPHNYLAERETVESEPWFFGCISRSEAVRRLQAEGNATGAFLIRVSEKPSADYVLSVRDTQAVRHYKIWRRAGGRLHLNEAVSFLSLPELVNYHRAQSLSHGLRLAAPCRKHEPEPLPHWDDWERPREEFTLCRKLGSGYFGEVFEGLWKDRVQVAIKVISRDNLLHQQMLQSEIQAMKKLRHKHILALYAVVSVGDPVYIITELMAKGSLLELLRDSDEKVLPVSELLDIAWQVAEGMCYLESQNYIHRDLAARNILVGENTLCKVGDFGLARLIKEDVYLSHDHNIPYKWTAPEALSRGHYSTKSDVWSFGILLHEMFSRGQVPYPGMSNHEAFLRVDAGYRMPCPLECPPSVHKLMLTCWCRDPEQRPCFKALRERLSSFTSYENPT

As for `CCCCc1c(-c2ccc(OC)cc2)[nH]c2nccnc12`, the residual activity is 114% (inactive) in assay [1]; 74% in assay [2]; 80% in [3]; 59% in assay [4]; 53% in [5]; 9% in assay [6]. In addition, the residual activity in assay [7] was 13%; in [8] it was 1%; in assay [9], -1%; in assay [10] it was 59%; in [11] it was 54%; in assay [12], 77%. Also, the residual activity in assay [13] was 37%; in [14] it was 46%; in [15], 35%; in assay [16] it was 4%; in [17], 73%; in [18], 72%.
Regarding `O=C(CCCc1ccc(-c2ccccc2F)cc1)Nc1ccc(O)cc1`, the residual activity came to 105% in assay [19]; 110% in [2]; 105% in assay [4]; 86% in [5]; 130% in assay [6]; 102% in assay [7]. Further, the residual activity in assay [8] was 107%; in [9] it was 91%; in [10], 97%; in assay [11], 92%; in [12] it was 105%; in assay [20], 100%. For the same molecule, the residual activity was found to be 104% in assay [13], 96% in assay [14], 106% in assay [15] and 95% in [16].
For `O=C(NC(NC(=S)Nc1ccc(F)c([N+](=O)[O-])c1)C(Cl)(Cl)Cl)C(c1ccccc1)c1ccccc1` (configuration not stated), the residual activity in assay [1] was 102% (inactive); in assay [3] it was 77%; in assay [5], 93%; in assay [6], 83%; in assay [7], 69%; in assay [9], 69%. Also, the residual activity in [10] came out at 94%; in assay [11], 91%; in assay [20], 91%; in assay [15] it was 87%; in assay [16] it was 89%.
In the case of `c1ccc(-c2cnc(Nc3ccc(OCCN4CCCC4)cc3)s2)cc1`, the residual activity is 106% (inactive) in assay [1]; 61% in assay [2]; 11% in assay [3]; 46% in assay [4]; 8% in [5]; 67% in assay [8]. The residual activity in assay [9] worked out at 18%; in [10], 110%; in assay [11], 47%; in [14] it was 34%; in assay [17] it was 75%; in assay [18], 6%.
For `COc1ccc(CNC(=O)Nc2ncc([N+](=O)[O-])s2)cc1`, the residual activity in assay [1] was 104% (inactive); in assay [4] it was 115%; in [7], 113%; in assay [10] it was 75%; in [11], 78%; in assay [13], 24%. Further, the residual activity in assay [14] worked out at 17%; in assay [15] it was 42%; in assay [16], 35%.
With `O=c1cc(N2CCNCC2)oc2c(-c3ccccc3)cccc12`, the residual activity in [19] is 78%; in [2], 88%; in [3] it was 89%; in [4], 97%; in assay [5] it was 101%; in assay [6], 95%. The residual activity in assay [7] is 80%; in assay [8] it was 79%; in [9], 63%; in assay [12], 80%; in assay [20], 76%; in [14], 99%. For the same molecule, the residual activity in assay [18] worked out at 71%.
On to `O=C1NC(=O)C(c2c[nH]c3ccccc23)=C1c1c[nH]c2ccccc12`, for which the residual activity is 78% (inactive) in assay [1]; 68% in assay [3]; 78% in assay [4]; 25% in assay [5]; 80% in [6]; 45% in assay [7]. The residual activity in assay [8] worked out at 76%; in assay [9] it was 20%; in assay [10], 114%; in assay [20], 56%; in assay [15] it was 100%; in [16], 67%. The residual activity in assay [18] came out at 23%.
